Tg IFNy HTS: T. gondii growth inhibition with IFN-gamma, primary screen, cell-based. Toxoplasma gondii growth in IFN-gamma-treated host cells; hits give low values. activity change, negative = inhibition, % (test concentration not listed). 3.8% of 69,000 active; in the data active = activity change below about -70%, passing the limit was not always enough;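 note: host cells are HeLa cells infected with Toxoplasma gondii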
Of the large screens only hits and unclear results are named; the others gave an inactive call; ! = a repeat was not active. Shown is part of a subset that was picked to be rich in hits.

CCN1c2ccc(Cl)cc2C(=O)NC12CCN(C(=O)Nc1ccccc1OC)CC2	none
CCOc1cccc(CNc2c(C(=O)OC)c(=O)[nH]c3c(Cl)cccc23)c1	Tg IFNy HTS -82
CC1CCCCN1CCCNC(=O)c1nc(-c2ccc(Cl)cc2)n2c1CCCCC2 (centres undefined)	none
COc1cc(O)c(C(=O)c2ccccc2)cc1O	none
Cc1ccc(C2CC(=O)C3C(=Nc4ccccc4NC3c3cccnc3)C2)cc1 (centres undefined)	none
Cc1oc(-c2ccc(C(=O)NCCN3CCCC3)cc2)nc1CN1CCN(c2ccccc2)CC1	Tg IFNy HTS -76
CC1CCN(S(=O)(=O)c2ccc3c(c2)CCC(=O)N3CC(=O)Nc2ccc(Cl)cc2)CC1	Tg IFNy HTS -91.8
COC(=O)C1SCCN1C(=O)c1cc(-c2ccc(Cl)cc2)oc1C (centres undefined)	none
Cc1oc(-c2ccc(NC(=O)COc3ccccc3)cc2)nc1Cn1cccn1	none
Cc1cccc(-c2nnc(-c3nc(NCCc4ccco4)c4ccccc4n3)o2)c1	Tg IFNy HTS -100
CN1CCc2ccccc2Cc2[nH]c3ccccc3c2CC1	none
COC(=O)c1c(NCc2ccc(F)cc2)c2cccc(Cl)c2[nH]c1=O	Tg IFNy HTS -88
O=C(O)C1CC(N2CCOCC2)CCN1C(=O)c1cccs1 (centres undefined)	none
Cc1ccc(NC(=O)N2CCC3(CC2)Nc2ccccc2-n2cccc23)cc1Cl	none
C#C[C@]1(O)CC[C@H]2[C@@H]3CCc4cc(O)ccc4[C@H]3CC[C@@]21C	Tg IFNy HTS -79!
CC(C)CC(=O)Nc1ccc2oc(-c3ccncc3)nc2c1	none
Cc1oc(-c2ccc(OC(C)C)cc2)nc1CSc1nc2c(=O)[nH]cnc2n1-c1ccccc1	none
COc1ccc(Cl)cc1NC(=O)c1nc(Nc2ccccc2)c2ccccc2n1	none
Cc1[nH]cnc1-c1nccn1Cc1ccccc1-n1ccnc1	none
O=C(CCN1CCCCO1)NCCc1ccccc1Cl	none
Cc1ccc(NC(=O)CN2C(=O)CCc3cc(S(=O)(=O)N4CCCCC4)ccc32)cc1C	none
CCc1ccccc1S(=O)(=O)N1CCC2(CC1)Nc1ccccc1-n1cccc12	none
CCn1c(C2CCCN(C(=O)NCc3ccc(Cl)cc3)C2)n[nH]c1=O (centres undefined)	none
O=C(NC(=O)c1csc(-c2ccc(C(F)(F)F)cc2Cl)n1)Nc1ccc(F)cc1	Tg IFNy HTS -98
C[C@H](CO)N1C[C@H](C)[C@@H](CN(C)C(=O)Nc2cccc(C(F)(F)F)c2)OCc2ccccc2-c2ccccc2C1=O	none
NC(=O)C1CCN(C(=O)CSCc2c(Cl)cccc2Cl)CC1	none
CNS(=O)(=O)c1ccc(CN2CCN(C)C(C(=O)O)C2)cc1 (centres undefined)	none
COc1ccc(C[C@H](N)C(=O)N[C@@H]2[C@@H](CO)OC(n3cnc4c(N(C)C)ncnc43)[C@@H]2O)cc1 (some centres undefined)	Tg IFNy HTS -80!
Cc1nc(-c2ccccc2)c(NC(=O)c2ccccc2)s1	none
COc1ccc(-c2ccc(C(=O)N(Cc3nccn3C)C3CC3)o2)cc1	none
CCC(C(=O)N1CCC2(CC1)Nc1ccc(Cl)cc1-n1cccc12)c1ccccc1 (centres undefined)	Tg IFNy HTS -127.7
COc1ccc(C(=O)N(c2ccc(F)cc2)C2(C(=O)NCc3ccccc3)CCN(C(C)=O)CC2)cc1	none
COc1ccccc1OC1CCN(S(=O)(=O)NCc2ccccc2)CC1	none
CCN(CC)CCOC(=O)C(c1ccccc1)c1ccccc1	none
Fc1ccc(CSc2nc(Nc3ccc(F)cc3)c3ccccc3n2)cc1	none
CCSc1nc(CC(=O)Nc2cnc3n2CCCC3)cs1	none
CNC(=S)N1N=C(c2c(-c3ccccc3)c3cc(Cl)ccc3[nH]c2=O)CC1c1ccccc1OC (centres undefined)	none
CNCCC=C1c2ccccc2C=Cc2ccccc21	none
O=C(NCc1cccc(F)c1)N1CC[C@@H](O)[C@@H]1Cc1cccnc1	none
CC(C)C(=O)N1CCC2(COCc3cnc(NCC4CC4)nc32)C1 (centres undefined)	none
Cc1cccc(-c2nn3c(c2-c2ccnc4ccc(C(N)=O)cc24)CCC3)n1	Tg IFNy HTS -78
CN(C)S(=O)(=O)N1CCO[C@H]2[C@@H](OCc3cccnc3)CC[C@H]21	none
CC(C)c1cccc(NC(=O)Cn2c(=O)cc(-c3nc(C4CC4)no3)c3ccccc32)c1	none
CC(C)(C)c1ccc(OC(=O)c2cccc(C(=O)Oc3ccc(C(C)(C)C)cc3)n2)cc1	none
CS(=O)(=O)N1CCN(c2ccc3ccc(C(=O)NCC4CC4)cn23)CC1	none
O=C(CN1C(=O)CCc2cc(S(=O)(=O)N3CCCC3)ccc21)Nc1cccc(Cl)c1	Tg IFNy HTS -103
CCn1c(SCc2nc(-c3ccc(C)cc3)oc2C)nc2c(=O)[nH]cnc21	none
CC(=O)N1CCc2c([nH]c3ccccc23)C12C(=O)N(C)c1ccccc12 (centres undefined)	none
Cc1cccc(NC(=O)CN2C(=O)CCc3cc(S(=O)(=O)N4CCC(C)CC4)ccc32)c1C	none
COCCN1C(=O)CCc2cc(NC(=O)C3CCCC3)ccc21	none
CCn1c(=O)c(-c2nc(-c3cccc(Cl)c3)no2)c(O)c2ccc(F)cc21	none
COCc1c(C(=O)N2CCN(c3nc4ccccc4s3)CC2)noc1C	none
COc1cc(OC)cc(C(=O)N2CCC3(CC2)Nc2ccc(Cl)cc2-n2cccc23)c1	none
CCOc1ccc(-c2nc(Cn3nnc(C(=O)Nc4cc(C)ccc4C)c3C)c(C)o2)cc1	none
